This passage reports growth results from PubChem BioAssay (NCI).

The panel holds about 83,000 compounds, 20% with a hit somewhere; the sample as a whole holds those more often.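 Interpretation: 100, growth as untreated; towards 0, rising growth inhibition; 0, no net growth; 0 to -100, cell death. Compounds scoring below 10 were considered active.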 Activity calls are given as the source filed them.

The test system of this assay is MDA-MB-468 breast. Description: NCI-60 one-dose screen, 48 h (100 = growth as untreated, 0 = no growth, -100 = all killed). As to conditions: 10 µM unless noted.
On to `CCC(C)[C@H]1OC(=O)[C@H](C(C)C)N(C)C(=O)[C@@H](C(C)C)OC(=O)[C@H](C(C)C)N(C)C(=O)[C@@H](C(C)CC)OC(=O)[C@H](C(C)C)N(C)C1=O` (stereo not given in full), for which the growth was -0.281% (active).

Consider `CCc1ccc(-c2cn3ccnc3c(-c3ccc4ncn(Cc5ccccc5)c4c3)n2)cc1`, for which the growth was 82.8% (inactive).

`COc1cc(C2CC(c3ccc(Cl)cc3)=NN2C=O)ccc1OS(=O)(=O)c1ccc(C)cc1` (stereo not given): the growth is 60.6% (inactive).

For `CCOC(=O)c1c2c(n3ccc(C)cc13)C(=O)c1ccccc1C2=O`, the growth was 102% (inactive).

Take `C=C1c2nc3ccccc3n2C=C(c2ccc(Cl)cc2)N1Cc1ccc(OC)cc1`: the growth was 80.8% (inactive).

Consider `CCCCN(CC)CC(CC)Nc1cc(OC)cc2cccnc12` (stereo not given), for which the growth was 119% (inactive).

As for `O=C(Nc1nccs1)c1noc2ccccc12`, the growth was 87.3% (inactive).

Take `Nc1nnc(-c2ccc3ccccc3c2O)o1`: the growth is 96.5% (inactive).

Take `CCN(c1ccc(C(=O)N2CCN(c3ccccc3)CC2)cc1)S(C)(=O)=O`: the growth was 92.5% (inactive).

Consider `CC12O[C@H](C[C@@H](O)[C@H]1O)n1c3ccccc3c3c4c(c5c6ccccc6n2c5c31)C(=O)N(CCCN)C4=O`, for which the growth is 17.1% (inactive).

Regarding `CC#CC#Cc1cccc(=O)o1`, the growth was 29.3% (inactive).

Consider `COc1cc(/C=C/C(=O)/C=C/c2cc3ccc(Cl)cc3n(Cc3ccccc3)c2=O)ccc1O`, for which the growth is -42.8% (active).

As to `NCCNc1nc(-c2ccccc2)nc2nc(-c3ccccc3)oc12`, the growth is 18.9% (inactive).

In the case of `COc1ccc(Nc2ncccc2/C=C/C(=O)c2cc(OC)c(OC)c(OC)c2)cc1`, the growth is -62.1% (active).

Take `Cc1ccc(-n2nc(C(C)(C)C)cc2NC(=O)NCc2cc(F)ccc2Oc2ccc3c(cnn3CCO)c2)cc1`: the growth is 23.5% (inactive).

Take `Cc1cc(Cl)nc(N(CCNc2ccnc3cc(Cl)ccc23)Cc2ccco2)n1`: the growth is 29.9% (inactive).

Consider `OCc1cnccc1NC12CC3CC(CC(C3)C1)C2`, for which the growth is 99.2% (inactive).

As to `CSc1ncccc1C(=O)OCC(=O)Nc1oc(C)c2c(C)n[nH]c(=O)c12`, the growth was 98% (inactive).

On to `Cc1cc(-c2ccc3nc(N)sc3c2)nc2ccc3[nH]ncc3c12`, for which the growth was 5.34% (active).

As to `Cn1c(C#N)ccc1-c1ccc(F)c(NC(=O)c2ccc(F)cc2)c1`, the growth is 35.6% (inactive).

Regarding `CCNc1cc2c(cc1Br)-c1ccccc1C2=O`, the growth is 50.2% (inactive).

Take `C=C1C(=O)O[C@H]2[C@H]1CC/C(COC(=O)NCc1c[nH]c3ccc(Cl)cc13)=C\CC[C@@]1(C)O[C@@H]21`: the growth is -70.9% (active).

Consider `Cc1oc2c(Cc3ccc(NC(=O)c4ccc(Cl)cc4)cc3)ncnc2c1C(=O)NO`, for which the growth is 92.1% (inactive).

For the molecule `Cn1ccnc1C(=O)/C=C/c1ccc(CC(=O)Nc2ccc(S(F)(F)(F)(F)F)cc2)cc1`, the growth was -22.9% (active).

Consider `C=C(C)[C@@H]1CC[C@]2(C(=O)N3CCN(CC)CC3)CC[C@]3(C)[C@H](CC[C@@H]4[C@@](C)(CCC(=O)N5CCN(CC)CC5)[C@H](C(=C)C)CC[C@]43C)[C@@H]12`, for which the growth was 43.4% (inactive).

Regarding `COc1cccc2c1C(=O)c1c(O)c3c(c(O)c1C2=O)C[C@](O)(C(=O)CO)C[C@H]3O[C@@H]1C[C@@H](NC(=O)CCCCCN(C)C2(c3ccc(F)cc3)CC3CCC2C3)[C@H](O)[C@@H](C)O1` (stereo not given in full), the growth is 4.63% (active).

Consider `O=CCCCOCc1ccccc1`, for which the growth was 112% (inactive).

As for `COc1cc(O)c2c(=O)c3c(CC=C(C)C)cc(OC)c(O)c3oc2c1`, the growth is 64.6% (inactive).

For the molecule `CCOC(=O)c1cc(C)[nH]c(=O)c1C#N`, the growth was 97.3% (inactive).

`N#Cc1ccc(O)c(C2=NCC(Cc3ccccc3)O2)c1` (stereo not given): the growth was 33.5% (inactive).

As to `CCCCCCCCCCCCCCCCNc1ccccc1`, the growth is 108% (inactive).

`CCn1cc(/C=C2\Oc3cc(OCC#N)ccc3C2=O)c2cc(OC)ccc21`: the growth is 20% (inactive).

For the molecule `Cc1c(O)nc(N)[nH]c1=O`, the growth is 105% (inactive).

For the molecule `Cc1ccc(NC(=O)CSc2nc3ccccc3c(=O)n2CCc2ccccc2)c(C(=O)O)c1`, the growth was 110% (inactive).

Regarding `N=c1ccccn1CCO`, the growth is 113% (inactive).

On to `CCN1CCN(c2cc(C)nc(NCc3cc(Nc4ccnc5cc(Cl)ccc45)ccc3F)n2)CC1`, for which the growth is 47.4% (inactive).

Turning to `Cc1cccc(C)c1NCc1nc(-c2ccccc2)n[nH]1`, the growth was 122% (inactive).

Consider `CC1=Nc2cnc(Nc3ccc(OCCN4CCCC4)cc3)nc2Nc2ccccc21`, for which the growth is 57% (inactive).

Turning to `CC(C)(C)CC(C)(C)c1ccc(OCCSC(=N)N)cc1`, the growth is -23.9% (active).

For the molecule `COc1ccc(/C=C2/C(=O)NC(SCC(=O)N3CCN(c4cc5c(cc4F)c(=O)c(C(=O)O)cn5C4CC4)CC3)=NC2N)cc1OC` (stereo not given), the growth was 102% (inactive).
